Experimental data taken from PubChem BioAssay (Tox21).
A number with no mark means an inactive call. Records with an inconclusive call do not appear. Entries that show only a call come without a potency. Active and inactive are the calls of the source. Unless noted, calls follow the shape of the dose curve; as a rule, active = well fitted curve in the direction sought with a large enough effect in the repeat runs; inconclusive = weak or mixed curves; inactive = no such curve, though single readings can be large; an effect the other way counts as inactive or inconclusive.

What was measured:
[1] = molecular target: Thyrotropin-releasing hormone receptor (Homo sapiens) (UniProt P34981); assay: qHTS assay to identify small molecule agonists of the thyrotropin-releasing hormone receptor (TRHR) signaling pathway (AID 1346891; calls by dose curve;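 also: HEK293 cells expressing TRHR with calcium dye readout; series mostly up to about 58 µM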)
Summary of the method: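 Kinetic fluorescence (3 min, 1 s intervals) reported intracellular calcium after compound transfer onto TRHR-Hek293 cells pre-loaded with dye for 2 h at 37 °C.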

[2] = Human pregnane X receptor (PXR) small molecule agonists, qHTS cell viability counter screen (AID 1346977); also: nearly all actives have a fitted effect of over 50% in size
Summary of the method: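 HepG2 cells stably carrying the PXR-Luc reporter are cultured with 5% charcoal-stripped FBS and treated with compounds for 24hr. CellTiter-Fluor is added at 23hr and fluorescence is read after 1hr.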

[3] = Caspase-3/7 induction in HepG2 cells by small molecules, qHTS assay (AID 1346978); also: nearly all actives have a fitted effect of over 15% in size
Summary of the method: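 Wild-type HepG2 cells (2,000/well) were settled 5 h at 37 C, 5% CO2, then exposed to compounds in DMSO for 17 h. Caspase-3/7 activity was read by luminescence 30 min after adding Caspase-Glo 3/7 reagent at room temperature.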

[4] = Caspase-3/7 induction in CHO-K1 cells by small molecules, qHTS cell viability counter screen (AID 1346979); also: nearly all actives have a fitted effect of over 35% in size
Summary of the method: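 Seeding: 1,500 CHO-K1 cells/well. Rest: 5hr, 37C. Treatment: compounds in DMSO, 16hr. Read: CellTiter-Fluor, 1hr, fluorescence.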

[5] = Caspase-3/7 induction in CHO-K1 cells by small molecules, qHTS assay (AID 1346980); also: nearly all actives have a fitted effect of over 15% in size
Summary of the method: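 Wild-type cells were seeded at 1,500 per well and settled 5 hr at 37 C, 5% CO2, then exposed to DMSO-dissolved compounds for 17 hr. Caspase-Glo 3/7 reagent was added, and luminescence was read after 30min at room temperature.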

[6] = Caspase-3/7 induction in HepG2 cells by small molecules, qHTS cell viability counter screen (AID 1346981); also: series mostly up to about 92 µM; nearly all actives have a fitted effect of over 30% in size
Summary of the method: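 Steps: seed 2,000 HepG2 cells per well; incubate 5 hr at 37 C; pin-add compounds in DMSO; incubate 16 hr; add CellTiter-Fluor; after 1 hr at 37 C and 5% CO2, read fluorescence.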

[7] = molecular target: Nuclear receptor subfamily 1 group I member 2 (Homo sapiens) (UniProt O75469); assay: Human pregnane X receptor (PXR) small molecule agonists, qHTS assay (AID 1346982); also: nearly all actives have a fitted effect of over 35% in size; also: potency is read from the fitted curve at half-maximal effect
Summary of the method: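 Agonist mode qHTS: PXR-Luc HepG2 cells plated 5 hr before DMSO-dissolved compounds were pinned in, cultured 24 hr at 37 C, 5% CO2; ONE-Glo luminescence readout.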

[8] = molecular target: Cytochrome P450 2D6 (Homo sapiens) (UniProt P10635); assay: Cytochrome P450 Family 2 Subfamily D Member 6 (CYP2D6) small molecule antagonists: luciferase reporter qHTS assay (AID 1671196); also: nearly all actives have a fitted effect of over 50% in size; also: potency is read from the fitted curve at half-maximal effect; as to activity change, negative = inhibition: series mostly up to about 120 µM
Summary of the method: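 P450-Glo format: CYP2D6 converts a proluciferin substrate to luciferin in an NADPH-driven reaction lasting 1 h at room temperature. Light output, proportional to CYP2D6 activity, reflects interference by test chemicals.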

[9] = molecular target: Cytochrome P450 2C19 (Homo sapiens) (UniProt P33261); assay: Cytochrome P450 Family 2 Subfamily C Member 19 (CYP2C19) small molecule antagonists: luciferase reporter qHTS assay (AID 1671197); also: nearly all actives have a fitted effect of over 65% in size; also: potency is read from the fitted curve at half-maximal effect; as to activity change, negative = inhibition: series mostly up to about 120 µM
Summary of the method: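 First, compounds are pinned into enzyme-substrate mix and held 10 min at room temperature. Second, NADPH regeneration solution is added and plates incubate 1 h at 37C. Third, detection reagent is added and luminescence read after 20 min.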

[10] = molecular target: Cytochrome P450 1A2 (Homo sapiens) (UniProt P05177); assay: Cytochrome P450 Family 1 Subfamily A Member 2 (CYP1A2) small molecule antagonists: luciferase reporter qHTS assay (AID 1671199); also: series mostly up to about 120 µM; nearly all actives have a fitted effect of over 50% in size
Summary of the method: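 Inhibition of CYP1A2 conversion of proluciferin to luciferin, detected by luminescence. Reaction run 1 h at room temperature with NADPH regeneration after brief compound preincubation.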

[11] = molecular target: Voltage-gated inwardly rectifying potassium channel KCNH2 (Homo sapiens) (UniProt Q12809); assay: Human Ether-a-go-go-Related Gene (hERG) channel small molecule antagonists: fluorescence cell-based qHTS assay (AID 1671200);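 also: hERG-expressing U2OS cells given a thallium stimulus after FluxOR II dye loading; series mostly up to about 77 µM; nearly all actives have a fitted effect of over 50% in size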
Summary of the method: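 First, 1000 cells per well are seeded and cultured overnight at 37 C. Next, FluxOR II dye is loaded for 1 h at room temperature, protected from light. After 10 more minutes, stimulus is added and fluorescence is read.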

[12] = molecular target: Cytochrome P450 3A4 (Homo sapiens) (UniProt P08684); assay: Cytochrome P450 Family 3 Subfamily A Member 4 (CYP3A4) small molecule antagonists: luciferase reporter qHTS assay (AID 1671201); also: nearly all actives have a fitted effect of over 50% in size; also: potency is read from the fitted curve at half-maximal effect; as to activity change, negative = inhibition: series mostly up to about 120 µM
Summary of the method: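 Enzyme and proluciferin substrate are mixed with test chemicals for 10 min, then NADPH regeneration system drives turnover for 1 h at room temperature. A detection reagent halts the reaction; luminescence after 20 min gives relative activity.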

[13] = molecular target: Cytochrome P450 2C9 (Homo sapiens) (UniProt P11712); assay: Cytochrome P450 Family 2 Subfamily C Member 9 (CYP2C9) small molecule antagonists: luciferase reporter qHTS assay (AID 1671198); also: nearly all actives have a fitted effect of over 50% in size; also: potency is read from the fitted curve at half-maximal effect; as to activity change, negative = inhibition: series mostly up to about 120 µM
Summary of the method: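 CYP2C9 activity was measured with a P450-Glo proluciferin substrate. Enzyme–substrate mix was held with compound for 10 min at room temperature, then NADPH regeneration solution was added for 1 h at 37C. Luciferin product was read as luminescence.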

[14] = molecular target: Nuclear receptor subfamily 1 group I member 2 (Rattus norvegicus) (UniProt Q9R1A7); assay: Rat pregnane X receptor (rPXR) activation by small molecules, qHTS assay (AID 1346983); conditions: rPXR luciferase reporter cells, One-Glo luminescence, 24 h; max activation: stronger effect = higher value; also: nearly all actives have a fitted effect of over 20% in size
Summary of the method: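 Cell-based rPXR luciferase reporter assay, 2,000 cells per well, rested 5hr at 37 C before compound addition in DMSO, then 24 hr at 37 C. One-Glo reagent was added and luminescence read after 30 min at room temperature.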

[15] = molecular target: Nuclear receptor subfamily 1 group I member 2 (Homo sapiens) (UniProt O75469); assay: CYP3A4 induction through human pregnane X receptor (PXR) by small molecules, qHTS assay (AID 1346984); also: nearly all actives have a fitted effect of over 40% in size
Summary of the method: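 Steps: seed DPX-2 cells, 5 hr at 37C; pin-transfer compounds; 24 hr at 37C; add Luciferin-IPA (3uM final), 3 hr at 37C; add One-Glo, 30 min RT; read luminescence.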

[16] = molecular target: Nuclear receptor subfamily 1 group I member 2 (Homo sapiens) (UniProt O75469); assay: Human pregnane X receptor (PXR) activation by small molecules, qHTS assay (AID 1346985); also: nearly all actives have a fitted effect of over 40% in size
Summary of the method: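 DPX-2 cells (HepG2 co-transfected with a PXR response element and a CYP3A4-promoter luciferase construct) were seeded at 2,000 per well, rested 5 hr at 37C, then exposed to DMSO-dissolved compounds for 24 hr. Activation was read as luciferase luminescence.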

Sequence of Cytochrome P450 2D6 (Homo sapiens) (P10635 whole entry, looked up): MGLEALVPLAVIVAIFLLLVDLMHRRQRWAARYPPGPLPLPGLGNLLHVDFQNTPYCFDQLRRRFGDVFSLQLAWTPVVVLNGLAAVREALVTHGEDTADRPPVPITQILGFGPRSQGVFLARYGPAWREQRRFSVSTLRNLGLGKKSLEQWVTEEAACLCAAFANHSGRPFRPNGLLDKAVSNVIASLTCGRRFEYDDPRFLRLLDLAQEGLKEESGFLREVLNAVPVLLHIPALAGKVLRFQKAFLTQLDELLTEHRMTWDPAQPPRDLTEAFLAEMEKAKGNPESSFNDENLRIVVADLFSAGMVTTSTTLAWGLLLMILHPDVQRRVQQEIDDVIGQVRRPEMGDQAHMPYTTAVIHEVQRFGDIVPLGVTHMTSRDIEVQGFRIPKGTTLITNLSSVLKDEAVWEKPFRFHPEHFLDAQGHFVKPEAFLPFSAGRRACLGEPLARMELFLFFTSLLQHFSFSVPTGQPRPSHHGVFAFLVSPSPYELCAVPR
Sequence of Cytochrome P450 2C9 (Homo sapiens) (P11712 whole entry, looked up): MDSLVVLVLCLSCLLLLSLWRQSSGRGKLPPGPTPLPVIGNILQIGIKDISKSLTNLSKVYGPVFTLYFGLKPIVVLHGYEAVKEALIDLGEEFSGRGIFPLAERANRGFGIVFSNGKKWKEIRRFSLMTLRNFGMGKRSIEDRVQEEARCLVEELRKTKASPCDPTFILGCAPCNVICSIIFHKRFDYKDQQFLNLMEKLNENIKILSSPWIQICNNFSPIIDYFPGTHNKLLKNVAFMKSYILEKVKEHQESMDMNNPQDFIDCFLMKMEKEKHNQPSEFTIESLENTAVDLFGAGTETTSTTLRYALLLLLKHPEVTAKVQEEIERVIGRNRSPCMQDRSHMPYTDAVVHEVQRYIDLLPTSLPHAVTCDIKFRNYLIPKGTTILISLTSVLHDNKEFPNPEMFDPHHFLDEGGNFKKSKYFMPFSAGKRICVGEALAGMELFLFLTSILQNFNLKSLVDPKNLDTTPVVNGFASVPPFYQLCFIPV
Sequence of Cytochrome P450 3A4 (Homo sapiens) (P08684 whole entry, looked up): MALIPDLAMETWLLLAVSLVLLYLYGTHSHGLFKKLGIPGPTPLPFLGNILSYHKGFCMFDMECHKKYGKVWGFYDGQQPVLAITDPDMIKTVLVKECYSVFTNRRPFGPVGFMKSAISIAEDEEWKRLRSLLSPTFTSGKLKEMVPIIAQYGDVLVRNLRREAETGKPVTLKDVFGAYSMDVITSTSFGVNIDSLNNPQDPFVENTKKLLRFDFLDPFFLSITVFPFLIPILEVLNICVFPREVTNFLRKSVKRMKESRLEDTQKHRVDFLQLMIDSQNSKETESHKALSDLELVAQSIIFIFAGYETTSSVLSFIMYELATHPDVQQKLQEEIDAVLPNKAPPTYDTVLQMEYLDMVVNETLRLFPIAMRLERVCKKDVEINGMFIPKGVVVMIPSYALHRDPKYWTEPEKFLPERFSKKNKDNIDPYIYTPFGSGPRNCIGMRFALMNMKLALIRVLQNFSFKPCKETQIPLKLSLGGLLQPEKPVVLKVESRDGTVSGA
Sequence of Voltage-gated inwardly rectifying potassium channel KCNH2 (Homo sapiens) (Q12809 whole entry, looked up): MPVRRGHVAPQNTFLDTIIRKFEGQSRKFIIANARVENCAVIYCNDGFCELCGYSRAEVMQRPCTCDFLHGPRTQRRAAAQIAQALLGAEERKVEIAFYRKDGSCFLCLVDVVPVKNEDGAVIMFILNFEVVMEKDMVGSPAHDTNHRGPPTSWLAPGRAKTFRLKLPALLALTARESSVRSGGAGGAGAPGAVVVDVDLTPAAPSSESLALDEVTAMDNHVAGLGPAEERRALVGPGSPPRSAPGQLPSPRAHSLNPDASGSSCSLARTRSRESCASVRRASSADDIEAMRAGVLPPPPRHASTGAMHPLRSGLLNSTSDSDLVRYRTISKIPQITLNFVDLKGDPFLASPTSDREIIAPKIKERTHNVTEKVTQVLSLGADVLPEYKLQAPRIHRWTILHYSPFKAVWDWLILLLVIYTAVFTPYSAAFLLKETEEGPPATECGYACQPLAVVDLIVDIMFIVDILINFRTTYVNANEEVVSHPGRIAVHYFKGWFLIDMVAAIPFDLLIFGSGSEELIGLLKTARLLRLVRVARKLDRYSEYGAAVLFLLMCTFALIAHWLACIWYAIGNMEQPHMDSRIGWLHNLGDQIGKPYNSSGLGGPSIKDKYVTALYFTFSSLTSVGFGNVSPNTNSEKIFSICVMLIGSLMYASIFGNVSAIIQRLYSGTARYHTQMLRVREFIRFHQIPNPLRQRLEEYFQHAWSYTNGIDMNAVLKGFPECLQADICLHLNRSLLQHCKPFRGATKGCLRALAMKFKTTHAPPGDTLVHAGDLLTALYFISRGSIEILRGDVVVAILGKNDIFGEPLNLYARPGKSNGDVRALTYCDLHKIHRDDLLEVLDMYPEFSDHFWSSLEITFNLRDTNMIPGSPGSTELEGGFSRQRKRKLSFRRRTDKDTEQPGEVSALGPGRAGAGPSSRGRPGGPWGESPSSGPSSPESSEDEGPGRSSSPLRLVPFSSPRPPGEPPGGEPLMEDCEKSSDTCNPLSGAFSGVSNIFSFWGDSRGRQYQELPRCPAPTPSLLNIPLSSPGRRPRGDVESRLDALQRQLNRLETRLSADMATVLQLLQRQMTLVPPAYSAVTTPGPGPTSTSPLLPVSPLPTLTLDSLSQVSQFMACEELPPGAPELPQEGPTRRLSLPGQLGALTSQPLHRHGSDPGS
Sequence of Cytochrome P450 2C19 (Homo sapiens) (P33261 whole entry, looked up): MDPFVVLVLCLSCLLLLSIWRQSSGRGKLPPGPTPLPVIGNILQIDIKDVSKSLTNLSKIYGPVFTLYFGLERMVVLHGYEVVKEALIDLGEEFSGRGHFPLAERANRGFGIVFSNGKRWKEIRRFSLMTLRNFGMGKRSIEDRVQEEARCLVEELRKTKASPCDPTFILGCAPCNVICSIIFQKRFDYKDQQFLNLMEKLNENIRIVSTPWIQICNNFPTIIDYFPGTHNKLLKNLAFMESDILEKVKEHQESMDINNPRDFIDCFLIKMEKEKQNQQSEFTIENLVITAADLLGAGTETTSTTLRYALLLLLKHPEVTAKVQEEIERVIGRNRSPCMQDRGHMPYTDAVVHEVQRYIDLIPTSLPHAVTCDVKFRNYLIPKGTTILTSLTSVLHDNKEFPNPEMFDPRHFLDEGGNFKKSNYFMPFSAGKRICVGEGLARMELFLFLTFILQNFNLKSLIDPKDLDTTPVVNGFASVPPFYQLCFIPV
Sequence of Cytochrome P450 1A2 (Homo sapiens) (P05177 whole entry, looked up): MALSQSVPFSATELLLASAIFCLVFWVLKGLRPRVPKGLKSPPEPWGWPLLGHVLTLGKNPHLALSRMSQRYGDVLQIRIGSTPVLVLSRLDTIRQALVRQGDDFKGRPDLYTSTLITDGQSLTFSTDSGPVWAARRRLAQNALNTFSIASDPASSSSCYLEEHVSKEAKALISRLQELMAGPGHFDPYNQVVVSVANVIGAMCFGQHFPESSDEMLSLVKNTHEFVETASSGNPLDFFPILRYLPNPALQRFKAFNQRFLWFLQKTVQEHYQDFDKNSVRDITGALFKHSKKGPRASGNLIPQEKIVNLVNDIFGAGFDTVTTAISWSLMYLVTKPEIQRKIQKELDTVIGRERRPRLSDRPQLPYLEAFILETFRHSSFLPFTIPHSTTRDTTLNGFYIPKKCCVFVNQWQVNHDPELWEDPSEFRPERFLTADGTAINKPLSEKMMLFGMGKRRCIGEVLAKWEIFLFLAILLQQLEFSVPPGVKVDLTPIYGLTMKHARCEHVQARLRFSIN
Sequence of Thyrotropin-releasing hormone receptor (Homo sapiens) (P34981 whole entry, looked up): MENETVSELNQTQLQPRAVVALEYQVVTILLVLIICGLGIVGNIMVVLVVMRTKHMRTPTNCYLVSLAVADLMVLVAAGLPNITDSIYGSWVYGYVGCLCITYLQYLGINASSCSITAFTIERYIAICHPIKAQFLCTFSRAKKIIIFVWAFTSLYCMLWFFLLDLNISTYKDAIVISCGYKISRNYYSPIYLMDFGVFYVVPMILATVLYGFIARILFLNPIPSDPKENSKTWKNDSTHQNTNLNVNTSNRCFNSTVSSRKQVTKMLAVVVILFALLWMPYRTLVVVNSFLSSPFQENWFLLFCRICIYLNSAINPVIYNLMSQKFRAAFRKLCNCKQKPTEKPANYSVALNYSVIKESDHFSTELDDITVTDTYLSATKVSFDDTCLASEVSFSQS
Sequence of Nuclear receptor subfamily 1 group I member 2 (Homo sapiens) (O75469 whole entry, looked up): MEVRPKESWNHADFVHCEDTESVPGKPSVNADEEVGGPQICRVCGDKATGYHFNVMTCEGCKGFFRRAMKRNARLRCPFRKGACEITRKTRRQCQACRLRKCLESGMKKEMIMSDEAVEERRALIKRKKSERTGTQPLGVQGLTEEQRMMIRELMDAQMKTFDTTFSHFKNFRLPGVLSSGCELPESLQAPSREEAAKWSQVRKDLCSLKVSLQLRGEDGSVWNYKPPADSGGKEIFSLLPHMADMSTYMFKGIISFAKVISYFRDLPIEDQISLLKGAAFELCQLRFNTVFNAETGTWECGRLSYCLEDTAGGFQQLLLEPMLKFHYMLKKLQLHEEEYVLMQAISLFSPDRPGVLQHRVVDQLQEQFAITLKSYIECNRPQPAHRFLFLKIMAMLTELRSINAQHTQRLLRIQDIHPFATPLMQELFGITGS
Sequence of Nuclear receptor subfamily 1 group I member 2 (Rattus norvegicus) (Q9R1A7 whole entry, looked up): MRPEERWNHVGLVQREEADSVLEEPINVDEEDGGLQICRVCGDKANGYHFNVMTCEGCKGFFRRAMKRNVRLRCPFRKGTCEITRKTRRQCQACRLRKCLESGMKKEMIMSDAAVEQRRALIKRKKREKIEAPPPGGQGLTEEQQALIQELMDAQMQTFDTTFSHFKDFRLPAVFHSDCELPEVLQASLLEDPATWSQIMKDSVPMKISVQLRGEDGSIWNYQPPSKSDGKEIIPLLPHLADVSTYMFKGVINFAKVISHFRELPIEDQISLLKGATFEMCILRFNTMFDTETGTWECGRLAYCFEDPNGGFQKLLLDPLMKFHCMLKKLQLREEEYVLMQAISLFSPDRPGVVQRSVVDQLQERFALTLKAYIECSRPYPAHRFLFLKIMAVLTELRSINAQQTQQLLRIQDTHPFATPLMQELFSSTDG

NC(=S)Nc1cccc2ccccc12
activation [1]: -0.377% [at 5.23 µM] | activity change, negative = cytotoxicity [2]: -0.344% [at 8.39 µM] | caspase activation [3]: 1% [at 8.39 µM] | activity change, negative = cytotoxicity [4]: -1.57% [at 8.39 µM] | caspase-3/7 activation [5]: 0.137% [at 8.39 µM] | activity change, negative = cytotoxicity [6]: -1.33% [at 8.39 µM] | activation [7]: -0.9% [at 8.39 µM] | Potency [8]: 2.01 µM (active) | activity change, negative = inhibition [9]: -10% [at 10.5 µM] | activity change, negative = inhibition [10]: -26.4% [at 10.5 µM] | activity change, negative = inhibition [11]: 1.12% [at 6.97 µM] | activity change, negative = inhibition [12]: 1.29% [at 10.5 µM]

COc1cccc(Br)c1
outcome [1]: inactive | Potency [2]: inactive | outcome [3]: inactive | Potency [4]: inactive | outcome [5]: inactive | outcome [6]: inactive | Potency [7]: inactive | Potency [8]: inactive | Potency [9]: inactive | Potency [13]: inactive | Potency [10]: inactive | Potency [11]: inactive | Potency [12]: inactive

CO[Si](OC)(OC)OC
outcome [1]: inactive | Potency [2]: inactive | outcome [3]: inactive | Potency [4]: inactive | outcome [5]: inactive | outcome [6]: inactive | Potency [7]: inactive | Potency [8]: inactive | Potency [9]: inactive | Potency [13]: inactive | Potency [11]: inactive | Potency [12]: inactive

CC1CCN(CCCC(=O)c2ccc(F)cc2)CC1
outcome [1]: inactive | Potency [2]: inactive | outcome [3]: inactive | Potency [4]: inactive | outcome [5]: inactive | outcome [6]: inactive | Potency [7]: inactive | max activation [14]: -4.88% | Potency [15]: inactive | Potency [16]: inactive | Potency [8]: 0.246 µM (active) | Potency [9]: 34.7 µM (active) | Potency [13]: inactive | Potency [12]: inactive

NCCNC(=O)c1ccc(Cl)cn1
outcome [1]: inactive | Potency [2]: inactive | outcome [3]: inactive | Potency [4]: inactive | outcome [5]: inactive | outcome [6]: inactive | Potency [7]: inactive | max activation [14]: -1.85% | Potency [15]: inactive | Potency [16]: inactive | Potency [9]: inactive | Potency [13]: inactive | Potency [11]: inactive | Potency [12]: inactive

CN1[C@@H]2CC[C@H]1CC(NC(=O)n1c(=O)[nH]c3ccccc31)C2 (stereo partly specified)
outcome [1]: inactive | Potency [2]: inactive | outcome [3]: inactive | Potency [4]: inactive | outcome [5]: inactive | outcome [6]: inactive | Potency [7]: inactive | Potency [8]: 0.776 µM (active) | Potency [9]: inactive | Potency [13]: inactive | Potency [12]: inactive

CCN1CCN(c2cc3c(cc2F)c(=O)c(C(=O)O)cn3C2CC2)CC1
outcome [1]: inactive | Potency [2]: inactive | outcome [3]: inactive | Potency [4]: inactive | outcome [5]: inactive | outcome [6]: inactive | Potency [7]: inactive | Potency [8]: inactive | Potency [9]: inactive | Potency [13]: inactive | Potency [10]: inactive | Potency [11]: inactive | Potency [12]: inactive

CC1=CCC2C(C1)C2(C)C (stereo unspecified)
outcome [1]: inactive | Potency [2]: inactive | outcome [3]: inactive | Potency [4]: inactive | outcome [5]: inactive | outcome [6]: inactive | Potency [7]: 48.6 µM (active) | Potency [8]: inactive | Potency [9]: 39.9 µM (active) | Potency [13]: 63.3 µM (active) | Potency [11]: inactive | Potency [12]: 15.9 µM (active)
